PubChem BioAssay
Results filed as inconclusive are left out. Activity calls are given as the source filed them.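 Rule for the calls, unless noted: active = differentiation response of at least 50%, scaled between solvent and reference control, from cells with both markers; inactive = the rest.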

What was measured:
[1] = yeast TOR pathway RPL19A-GFP modulators, primary screen, cell-based, S. cerevisiae, multiplex flow cytometry (AID 1862; in the data active = percent of DMSO control GFP below about 86%;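 note: lower values mimic rapamycin by blocking the RPL19A rise seen in DMSO cells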); details: S. cerevisiae RPL19A-GFP strain, flow cytometry fluorescence, 3 h; at 10 µM; stronger effect = lower value
[2] = modulators of MEP2-GFP levels in yeast, primary screen, S. cerevisiae, multiplex flow cytometry (AID 1867;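 active = GFP response, as percent of the DMSO control, above the screen-wide mean plus 3 SD, about 139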;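 note: median GFP channel fluorescence of barcode-gated MEP2-GFP cells measured by flow cytometry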); details: S. cerevisiae MEP2-GFP strain, 3 h, at 10 µM, stronger effect = higher value, 100% means same as DMSO wells
[3] = modulators of CIT2-GFP expression in yeast, primary screen, S. cerevisiae, GFP fusion, multiplex flow cytometry (AID 1870;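 active = percent response above a set limit, the screen-wide mean plus 3 SD, cut at about 130% in these data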;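 note: barcoded CIT2-GFP strain pooled with four other GFP strains with rapamycin as positive control; median GFP fluorescence per well over plate mean of DMSO wells so 100% = DMSO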); details: 3 h, at 10 µM, stronger effect = higher value
[4] = modulators of LAP4-GFP expression in yeast, primary screen, S. cerevisiae, multiplex flow cytometry (AID 1873;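 active = GFP signal, as percent of the solvent control, above the screen mean plus 3 SD, about 149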); details: 3 h, at 10 µM, stronger effect = higher value
[5] = inhibitors of CD8+ T cell-vesicle binding, pilot screen, LFA-1/ICAM-1 modulator project, MLPCN validation set, flow cytometry (AID 2523;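 active = response below a set limit, under 55% cells CD8-positive and vesicle-bound, and CD8 cells' 90th-percentile brightness under 279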;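 for vesicle binding response: mean PE anti-B7-1 fluorescence of CD8+ cells relative to row control; 100% = QL9-loaded vesicles with DMSO vehicle in the same plate row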); details: 2C mouse CD8+ T cells, at 7 µM, stronger effect = lower value; double positive events: measured here: CD8+/vesicle+ event percentage
[6] = molecular target: Integrin beta-1 (Homo sapiens) + Integrin alpha-4 (Homo sapiens) (UniProt P13612+P05556); experiment: inhibition of HUTS-21 binding to VLA-4, pilot screen, VLA-4 allosteric modulator project, U937 cells, HUTS-21 mAb, flow cytometry, validation set (AID 2674;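 active = inhibition above 50%, about 3 SD of the validation set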;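 note: antibody binding induced by the VLA-4 ligand LDV present at three times its Kd; 0% = LDV ligand with antibody and no compound and 100% = antibody without LDV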); details: HUTS-21 LIBS mAb binding, at 6.7 µM, stronger effect = higher value, binding induced by LDV ligand
[7] = superoxide lowering in aged yeast cells, pilot screen, validation compound set (AID 2706;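 active = superoxide response below 65% of plate, a cut near 3 SD across the whole screen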;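 note: yeast exposed to compound for one week at 30 degrees C before staining; 100% = mean of all compound wells on the same plate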); details: S. cerevisiae aging, superoxide DHE fluorescence; at 10 µM, stronger effect = lower value
[8] = molecular target: Beta-adrenergic receptor kinase 1 (Homo sapiens) (UniProt P25098); experiment: GRK2 binders displacing RNA aptamer, biochemical, validation, human GRK2, bead flow cytometry (AID 488806;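 active = aptamer binding inhibition above 30%, about 3 SD of noise from non-fluorescent compounds; inactive = inhibition at or below 30%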); details: bead-bound GRK2, FAM-aptamer displacement, at 10 µM, stronger effect = higher value
[9] = molecular target: Beta-2 adrenergic receptor (Homo sapiens) (UniProt P07550); experiment: beta2AR agonists driving receptor internalization, pilot screen, cell-based, FAP fluorogen, flow cytometry, validation set (AID 504459;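 active = percent response above 42, roughly 3 SD of non-fluorescent test compounds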;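 note: agonist-driven loss of surface beta2AR via internalization measured by FAP dye flow cytometry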); details: Am2.2-beta2AR cells, FAP surface receptor flow cytometry; at 10 µM; stronger effect = higher value
[10] = molecular target: AP-2 complex subunit beta (Homo sapiens) (UniProt P63010); experiment: inhibitors of arrestin peptide binding to AP2, pilot screen, biochemical, validation set, GST-AP2 beads, flow cytometry (AID 504541;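 active = inhibition above 54%, about 3 SD of non-fluorescent compounds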;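 note: AP2 carries R879A mutation and is captured from E. coli lysate; bead-bound FITC arrestin peptide fluorescence measuring arrestin peptide binding to AP2; 0% = DMSO wells and 100% = excess unlabeled arrestin peptide control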); details: FITC arrestin peptide, at 10 µM, stronger effect = higher value, AP2 beta2 appendage fragment, R879A mutant
[11] = yeast V-ATPase proton transport modulators, S. cerevisiae, pHLuorin, HTS validation (AID 504600; in the data active = response above about 15%;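 note: plate controls were DMSO for no effect and reference compound for full effect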); details: S. cerevisiae pHLuorin cytosolic pH, at 10 µM, stronger effect = higher value
[12] = system: anti-desmoglein-3 scFv antibody binding to human DSG3; experiment: inhibitors of anti-DSG3 scFv binding to DSG3, pilot screen, biochemical, validation compound set, bead-based, flow cytometry (AID 588368;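 active = binding below the plate cutoff, the plate median minus 3 SD, with a reading above zero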;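 note: signal is the median channel fluorescence of bead-bound GFP antibody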); details: Protein G beads, DSG3-Fc, scFv-GFP binding, at 10 µM, stronger effect = lower value
[13] = inhibitors of fungal efflux pumps CDR1, CDR2, MDR1, pilot screen, validation compound set, multiplex, phenotypic (AID 588506;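 active = efflux inhibition above 0.42, the validation set average plus 4 SD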;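 note: Nile Red retained in cells so higher fluorescence means more efflux inhibition; 0 = negative control wells and 1 = enniatin B 25 µM full block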); details: S. cerevisiae pump-expressing triplex, Nile Red efflux flow cytometry; at 10 µM; stronger effect = higher value; the pumps come from Candida albicans
[14] = molecular target: ATP-binding cassette sub-family B member 6 (Homo sapiens) (UniProt Q9NP58); experiment: ABCB6 transporter inhibitors, pilot screen, K562-ABCB6 cells, flow cytometry, validation set (AID 588550;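 active = inhibition above the screen-wide mean plus 3 SD, about 51%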;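 note: 0% = DMSO wells and 100% = benzethonium chloride 70 µM positive control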); details: K562-ABCB6 porphyrin accumulation, 1 h, at 10 µM, stronger effect = higher value
[15] = promoters of myeloid differentiation in arrested cells, primary screen, cell-based, GFP/MAC1 double positive, flow cytometry, validation set (AID 588685); details: ER-HoxA9 marrow cells, stronger effect = higher value, normalized: vehicle 0, fulvestrant 100;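 note: compound exposure lasts four days before antibody staining and flow analysis; 0% = DMSO wells and 100% = 5 µM fulvestrant positive control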
[16] = modulators of AGP1-GFP expression in yeast TOR pathway, primary screen, cell-based, multiplex flow cytometry, S. cerevisiae (AID 1887;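 active = GFP signal above the screen-wide mean plus 3 SD, that is over about 124.5% of the solvent control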;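 note: AGP1-GFP fusion strain of S. cerevisiae within a five-strain barcoded multiplex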); details: 3 h, at 10 µM, stronger effect = higher value

Sequence of Integrin beta-1 (Homo sapiens) + Integrin alpha-4 (Homo sapiens) (P05556 whole entry, looked up): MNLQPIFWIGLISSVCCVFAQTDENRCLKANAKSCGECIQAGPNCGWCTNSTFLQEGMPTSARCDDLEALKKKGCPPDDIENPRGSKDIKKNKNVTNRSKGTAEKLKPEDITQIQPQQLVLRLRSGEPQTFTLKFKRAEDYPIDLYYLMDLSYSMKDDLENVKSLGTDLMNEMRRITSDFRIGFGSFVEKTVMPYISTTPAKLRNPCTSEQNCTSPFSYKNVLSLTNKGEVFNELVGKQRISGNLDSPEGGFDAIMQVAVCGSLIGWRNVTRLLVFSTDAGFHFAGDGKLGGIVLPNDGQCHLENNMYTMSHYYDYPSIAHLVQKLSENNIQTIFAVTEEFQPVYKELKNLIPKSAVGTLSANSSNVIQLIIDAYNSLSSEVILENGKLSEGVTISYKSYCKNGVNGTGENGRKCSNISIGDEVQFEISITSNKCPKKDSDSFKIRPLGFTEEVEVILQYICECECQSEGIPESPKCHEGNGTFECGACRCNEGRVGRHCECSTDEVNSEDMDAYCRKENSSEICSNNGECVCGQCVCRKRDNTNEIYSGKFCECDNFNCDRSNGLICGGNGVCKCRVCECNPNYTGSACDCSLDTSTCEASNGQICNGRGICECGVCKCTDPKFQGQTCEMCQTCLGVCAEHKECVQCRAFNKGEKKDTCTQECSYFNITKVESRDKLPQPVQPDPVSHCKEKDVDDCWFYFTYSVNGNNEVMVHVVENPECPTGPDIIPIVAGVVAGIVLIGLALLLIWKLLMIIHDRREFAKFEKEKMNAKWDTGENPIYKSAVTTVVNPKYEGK
Sequence of Integrin beta-1 (Homo sapiens) + Integrin alpha-4 (Homo sapiens) (P13612 whole entry, looked up): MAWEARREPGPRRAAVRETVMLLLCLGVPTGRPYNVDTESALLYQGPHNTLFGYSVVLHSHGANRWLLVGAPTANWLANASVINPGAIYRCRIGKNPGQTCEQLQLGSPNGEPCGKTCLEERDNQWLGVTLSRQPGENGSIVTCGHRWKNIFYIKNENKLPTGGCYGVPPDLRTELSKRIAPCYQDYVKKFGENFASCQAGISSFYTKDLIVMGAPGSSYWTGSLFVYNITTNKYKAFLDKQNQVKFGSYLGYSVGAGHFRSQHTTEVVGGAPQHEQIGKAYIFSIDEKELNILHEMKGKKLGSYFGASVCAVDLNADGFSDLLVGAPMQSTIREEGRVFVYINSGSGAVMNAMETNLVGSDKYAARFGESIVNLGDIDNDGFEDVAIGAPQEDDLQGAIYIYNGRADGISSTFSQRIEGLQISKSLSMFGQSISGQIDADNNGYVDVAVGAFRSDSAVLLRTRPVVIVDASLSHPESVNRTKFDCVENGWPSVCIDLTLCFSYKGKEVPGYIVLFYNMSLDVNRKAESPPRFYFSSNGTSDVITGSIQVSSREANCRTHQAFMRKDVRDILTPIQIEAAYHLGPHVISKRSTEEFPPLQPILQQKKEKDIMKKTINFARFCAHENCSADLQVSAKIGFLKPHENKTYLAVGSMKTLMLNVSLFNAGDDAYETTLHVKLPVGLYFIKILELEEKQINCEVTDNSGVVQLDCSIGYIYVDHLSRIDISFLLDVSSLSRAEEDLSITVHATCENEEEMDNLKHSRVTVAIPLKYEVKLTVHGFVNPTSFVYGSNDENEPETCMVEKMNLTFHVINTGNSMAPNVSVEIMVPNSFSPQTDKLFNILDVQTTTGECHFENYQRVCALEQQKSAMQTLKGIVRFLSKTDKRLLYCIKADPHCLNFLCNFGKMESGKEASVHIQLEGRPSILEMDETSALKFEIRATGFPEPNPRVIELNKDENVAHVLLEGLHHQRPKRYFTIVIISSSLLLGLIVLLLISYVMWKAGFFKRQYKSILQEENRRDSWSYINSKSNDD
Sequence of AP-2 complex subunit beta (Homo sapiens) (P63010 whole entry, looked up, the tested form may be a part, one chain of several): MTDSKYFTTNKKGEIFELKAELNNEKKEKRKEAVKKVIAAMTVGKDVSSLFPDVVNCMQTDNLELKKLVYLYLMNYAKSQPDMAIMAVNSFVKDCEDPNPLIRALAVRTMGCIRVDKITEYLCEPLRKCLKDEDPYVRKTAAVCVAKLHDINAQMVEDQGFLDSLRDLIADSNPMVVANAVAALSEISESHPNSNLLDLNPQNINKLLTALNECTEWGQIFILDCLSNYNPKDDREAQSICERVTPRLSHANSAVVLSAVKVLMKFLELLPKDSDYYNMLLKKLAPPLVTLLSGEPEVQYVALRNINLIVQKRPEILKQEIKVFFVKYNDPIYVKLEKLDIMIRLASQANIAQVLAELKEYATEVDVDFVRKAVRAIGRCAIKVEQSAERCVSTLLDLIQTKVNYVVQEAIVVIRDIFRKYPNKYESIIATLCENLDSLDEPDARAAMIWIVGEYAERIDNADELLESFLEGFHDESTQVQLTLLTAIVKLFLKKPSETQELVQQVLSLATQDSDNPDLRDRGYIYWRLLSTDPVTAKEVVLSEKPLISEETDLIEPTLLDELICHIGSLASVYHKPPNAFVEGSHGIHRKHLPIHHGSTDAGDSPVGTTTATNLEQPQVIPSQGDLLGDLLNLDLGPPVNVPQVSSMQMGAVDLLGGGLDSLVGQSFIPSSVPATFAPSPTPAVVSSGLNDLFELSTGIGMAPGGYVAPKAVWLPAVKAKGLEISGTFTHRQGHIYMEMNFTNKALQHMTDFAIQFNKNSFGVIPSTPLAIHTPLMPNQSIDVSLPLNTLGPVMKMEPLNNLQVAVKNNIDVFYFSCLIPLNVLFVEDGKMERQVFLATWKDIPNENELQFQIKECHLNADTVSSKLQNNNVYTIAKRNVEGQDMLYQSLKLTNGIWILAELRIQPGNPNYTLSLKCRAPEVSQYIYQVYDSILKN
Sequence of ATP-binding cassette sub-family B member 6 (Homo sapiens) (Q9NP58 whole entry, looked up): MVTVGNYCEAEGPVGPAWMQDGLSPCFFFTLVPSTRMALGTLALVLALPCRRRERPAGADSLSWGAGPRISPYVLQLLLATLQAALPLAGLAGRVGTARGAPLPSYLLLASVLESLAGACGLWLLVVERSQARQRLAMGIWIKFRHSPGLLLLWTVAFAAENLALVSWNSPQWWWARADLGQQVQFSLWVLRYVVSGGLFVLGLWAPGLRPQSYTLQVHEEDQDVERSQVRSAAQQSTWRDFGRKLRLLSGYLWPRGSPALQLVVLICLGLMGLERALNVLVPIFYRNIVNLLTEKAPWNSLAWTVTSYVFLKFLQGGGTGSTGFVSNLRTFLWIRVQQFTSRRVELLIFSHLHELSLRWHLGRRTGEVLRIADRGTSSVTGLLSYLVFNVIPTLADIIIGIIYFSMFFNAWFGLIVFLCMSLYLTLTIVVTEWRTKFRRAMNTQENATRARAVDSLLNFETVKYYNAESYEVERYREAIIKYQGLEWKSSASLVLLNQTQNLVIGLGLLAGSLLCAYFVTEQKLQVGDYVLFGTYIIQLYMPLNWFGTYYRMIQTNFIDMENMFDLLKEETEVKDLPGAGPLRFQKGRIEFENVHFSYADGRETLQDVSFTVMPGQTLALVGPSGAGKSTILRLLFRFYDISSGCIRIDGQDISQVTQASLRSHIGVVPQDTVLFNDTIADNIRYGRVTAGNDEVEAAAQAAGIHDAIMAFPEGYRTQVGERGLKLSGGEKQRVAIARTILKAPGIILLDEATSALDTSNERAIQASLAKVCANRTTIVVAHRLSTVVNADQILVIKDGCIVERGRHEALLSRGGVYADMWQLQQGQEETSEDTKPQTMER
Sequence of Beta-adrenergic receptor kinase 1 (Homo sapiens) (P25098 whole entry, looked up): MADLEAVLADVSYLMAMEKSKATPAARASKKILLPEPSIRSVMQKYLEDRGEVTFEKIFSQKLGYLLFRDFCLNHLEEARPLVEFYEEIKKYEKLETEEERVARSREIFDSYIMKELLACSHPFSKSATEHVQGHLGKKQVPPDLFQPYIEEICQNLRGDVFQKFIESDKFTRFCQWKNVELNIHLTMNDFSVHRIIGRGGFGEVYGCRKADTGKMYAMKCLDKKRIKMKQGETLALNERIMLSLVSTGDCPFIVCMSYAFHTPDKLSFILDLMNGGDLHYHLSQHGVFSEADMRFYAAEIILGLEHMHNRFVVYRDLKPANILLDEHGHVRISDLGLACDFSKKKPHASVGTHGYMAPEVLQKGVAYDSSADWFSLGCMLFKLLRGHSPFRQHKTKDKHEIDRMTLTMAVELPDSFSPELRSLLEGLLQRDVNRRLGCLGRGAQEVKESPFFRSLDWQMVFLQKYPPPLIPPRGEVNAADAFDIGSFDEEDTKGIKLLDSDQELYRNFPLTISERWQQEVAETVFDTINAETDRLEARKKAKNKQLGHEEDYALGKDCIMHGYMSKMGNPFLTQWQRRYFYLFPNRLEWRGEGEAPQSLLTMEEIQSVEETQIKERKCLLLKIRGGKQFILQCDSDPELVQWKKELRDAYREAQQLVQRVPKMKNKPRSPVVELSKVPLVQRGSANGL
Sequence of Beta-2 adrenergic receptor (Homo sapiens) (P07550 whole entry, looked up): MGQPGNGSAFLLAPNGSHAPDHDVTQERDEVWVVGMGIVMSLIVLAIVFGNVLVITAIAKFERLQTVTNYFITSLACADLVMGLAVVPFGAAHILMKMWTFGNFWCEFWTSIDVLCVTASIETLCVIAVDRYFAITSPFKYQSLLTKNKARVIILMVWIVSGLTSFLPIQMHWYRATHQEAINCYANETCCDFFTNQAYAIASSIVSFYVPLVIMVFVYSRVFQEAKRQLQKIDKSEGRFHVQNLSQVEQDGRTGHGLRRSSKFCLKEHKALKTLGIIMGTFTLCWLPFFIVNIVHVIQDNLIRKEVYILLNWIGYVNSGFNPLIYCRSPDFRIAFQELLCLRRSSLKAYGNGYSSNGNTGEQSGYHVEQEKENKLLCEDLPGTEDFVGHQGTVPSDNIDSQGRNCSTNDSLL

CC(NCCC(c1ccccc1)c1ccccc1)c1ccccc1 (stereo not given)
64.4%: double positive events [5]
inactive: percent of DMSO control GFP [1] 92.6% | GFP response vs DMSO [2] 122% | percent response of DMSO control [3] 111% | GFP response vs DMSO [4] 68.8% | vesicle binding response [5] 167% | inhibition [6] 6.46% | superoxide response (% of plate) [7] 95.5% | aptamer binding inhibition [8] -3% | response [9] 24.3% | inhibition [10] 0.65% | response [11] 13.1% | binding (% of control) [12] 116% | efflux inhibition (fraction of control) [13] 0.19 | inhibition [14] 9% | differentiation response [15] -0.82%

C[C@]12CC[C@@H]3c4ccc(OS(=O)(=O)O)cc4CC[C@H]3[C@@H]1CCC2=O
73.4%: double positive events [5]
inactive: percent of DMSO control GFP [1] 90.6% | GFP response vs DMSO [2] 120% | percent response of DMSO control [3] 96.6% | GFP response vs DMSO [4] 79.2% | vesicle binding response [5] 292% | inhibition [6] 5.49% | superoxide response (% of plate) [7] 95.8% | aptamer binding inhibition [8] -3% | response [9] 0.04% | inhibition [10] -3.24% | response [11] 3.54% | binding (% of control) [12] 104% | efflux inhibition (fraction of control) [13] -0.24 | inhibition [14] 11% | differentiation response [15] 6.55%

Cc1cc(C(C)(C)C)c(O)c(C)c1CC1=NCCN1
62.9%: double positive events [5]
inactive: percent of DMSO control GFP [1] 103% | GFP response vs DMSO [2] 116% | percent response of DMSO control [3] 114% | GFP response vs DMSO [4] 94.1% | vesicle binding response [5] 297% | inhibition [6] -29.4% | superoxide response (% of plate) [7] 93.7% | aptamer binding inhibition [8] 1% | response [9] 8.56% | inhibition [10] -0.66% | response [11] 0.6% | binding (% of control) [12] 106% | efflux inhibition (fraction of control) [13] 0.34 | inhibition [14] 12% | differentiation response [15] 7.37%

CC12CCC(C(=O)N3CCCCC3)([C@H](Br)C1=O)C2(C)C (stereo not given in full)
65.8%: double positive events [5]
inactive: percent of DMSO control GFP [1] 90.6% | GFP response vs DMSO [2] 119% | percent response of DMSO control [3] 101% | GFP response vs DMSO [4] 78.7% | vesicle binding response [5] 272% | inhibition [6] 8.4% | superoxide response (% of plate) [7] 101% | aptamer binding inhibition [8] -1% | response [9] -6.79% | inhibition [10] -4.61% | response [11] 0.52% | binding (% of control) [12] 98.5% | efflux inhibition (fraction of control) [13] -0.13 | inhibition [14] 11% | differentiation response [15] -1.64%

Nc1c2c(nc3ccccc13)CCCC2
68.9%: double positive events [5]
inactive: percent of DMSO control GFP [1] 89.5% | GFP response vs DMSO [2] 112% | percent response of DMSO control [3] 99.2% | GFP response vs DMSO [4] 69.9% | vesicle binding response [5] 258% | inhibition [6] 1.61% | superoxide response (% of plate) [7] 105% | aptamer binding inhibition [8] 2% | response [9] -14.3% | inhibition [10] 3.69% | response [11] 7.21% | binding (% of control) [12] 104% | efflux inhibition (fraction of control) [13] 0.05 | inhibition [14] 11% | differentiation response [15] -5.73%

O=C(CCCCCCCC(=O)c1ccccc1)c1ccccc1
62.1%: double positive events [5]
inactive: percent of DMSO control GFP [1] 98.2% | percent response of DMSO control [3] 98.6% | GFP response vs DMSO [4] 105% | GFP response, % of DMSO [16] 96.9% | vesicle binding response [5] 189% | inhibition [6] -5.89% | superoxide response (% of plate) [7] 95.3% | aptamer binding inhibition [8] 7% | response [9] 9.71% | inhibition [10] -3.86% | response [11] -4.73% | binding (% of control) [12] 98.9% | efflux inhibition (fraction of control) [13] -0.13 | inhibition [14] 7% | differentiation response [15] 5.6%

CC1CNCCN1S(=O)(=O)c1cccc2cnccc12 (stereo not given)
62.9%: double positive events [5]
inactive: percent of DMSO control GFP [1] 95% | percent response of DMSO control [3] 104% | GFP response vs DMSO [4] 111% | GFP response, % of DMSO [16] 91.3% | vesicle binding response [5] 918% | inhibition [6] 17.2% | superoxide response (% of plate) [7] 91.3% | aptamer binding inhibition [8] 3% | response [9] -6.28% | inhibition [10] -9.84% | response [11] 1.37% | binding (% of control) [12] 96.3% | efflux inhibition (fraction of control) [13] -0.07 | inhibition [14] 2% | differentiation response [15] 14.9%

OC[C@H]1O[C@@H](n2cnc3c(Nc4ccccc4)ncnc32)[C@H](O)[C@@H]1O
62.8%: double positive events [5]
inactive: percent of DMSO control GFP [1] 92.4% | GFP response vs DMSO [2] 118% | percent response of DMSO control [3] 112% | GFP response vs DMSO [4] 73.2% | vesicle binding response [5] 139% | inhibition [6] -9.06% | superoxide response (% of plate) [7] 110% | aptamer binding inhibition [8] 1% | response [9] -8.38% | inhibition [10] -2.59% | response [11] -0.49% | binding (% of control) [12] 103% | efflux inhibition (fraction of control) [13] 0.3 | inhibition [14] 10% | differentiation response [15] 2.46%

COc1ccc(C2C3C(C)=NN=C3CC(C)(O)C2C(C)=O)cc1 (stereo not given)
60.7%: double positive events [5]
inactive: percent of DMSO control GFP [1] 99.5% | percent response of DMSO control [3] 97.7% | GFP response vs DMSO [4] 94% | GFP response, % of DMSO [16] 96.9% | vesicle binding response [5] 265% | inhibition [6] 13.2% | superoxide response (% of plate) [7] 103% | aptamer binding inhibition [8] 6% | response [9] -1.78% | inhibition [10] 12.8% | response [11] 2.14% | binding (% of control) [12] 101% | efflux inhibition (fraction of control) [13] -0.21 | inhibition [14] 3% | differentiation response [15] -18.4%

CCN1CCN(C(=O)N[C@@H](C(=O)N[C@@H]2C(=O)N3[C@@H]2SC(C)(C)[C@@H]3C(=O)O)c2ccccc2)C(=O)C1=O
inactive: percent of DMSO control GFP [1] 94.4% | GFP response vs DMSO [2] 122% | percent response of DMSO control [3] 103% | GFP response vs DMSO [4] 74.3% | vesicle binding response [5] 138% | inhibition [6] -5.18% | superoxide response (% of plate) [7] 109% | aptamer binding inhibition [8] 2% | response [9] -5.92% | inhibition [10] 3.29% | response [11] 1.38% | binding (% of control) [12] 103% | efflux inhibition (fraction of control) [13] 0.16 | inhibition [14] 7% | differentiation response [15] 3.28%
69.1%: double positive events [5]
